Structures are written as SMILES. Inconclusive results are not listed. The source made the active and inactive calls. Calls follow the shape of the dose curve; as a rule, active = well fitted cell-killing curve with a large enough effect; inconclusive = small, poorly fitted or top-dose-only effect, or effect the other way; inactive = no such curve, though single readings can be large or run the other way.

A short description of this experiment: Cell Viability - LYMP2-005 (AID 967). The following applies: LYMP2-005 lymphoblastoid cell viability; series mostly up to 92.2 µM; activity change, negative = viability loss: at the top concentration. An excerpt:
NIH Chemical Genomics Center [NCGC]
NIH Molecular Libraries Screening Centers Network [MLSCN]
National Institutes of Environmental Health Sciences [NIEHS]
National Toxicology Program [NTP]
We have developed a 1536-well cell-based assay for quantitative high throughput screening (qHTS) against a number of cell lines to determine in vitro cytotoxicity of small molecules. This particular assay uses a human lymphoblastoid cell line (LYMP2-005) purchased from Coriell Institute for Medical Research.
NCGC Assay Protocol Summary:
The CellTiter-Glo luminescent cell viability assay (Promega) is a homogeneous method to measure the number of viable cells in culture. The end point readout of this assay is based on quantitation of intracellular ATP, an indicator of metabolic activity, using the luciferase reaction. Luciferase catalyzes the oxidation of beetle Luciferin to oxyluciferin and light in the presence of ATP. The luminescent signal is proportional to amount of ATP present.
Using the CellTiter-Glo luminescent cell viability assay, the amount of cellular ATP was measured in the lymphoblastoid cell line with complete culture medium following compound treatment for 24 hours. The assay was performed in opaque white Kalypsys 1536-well plates. In the screen, tetraoctylammonium bromide was used as positive control. Library compounds were measured for their ability to cause acute toxicity in the cell line, as reflected by a decrease in intracellular ATP levels, in a concentration-dependent manner. […] AC50 values were determined from concentration-response data modeled with the standard Hill equation.
qHTS protocol for CellTiter Glo lymphoblastoid cellular assay
[Step] [Parameter] [Value] [Description]
1. Reagent; 5 uL; 2500 lymphoblastoid cells/well
2. Time; 5 hr; 37 C incubation
4. Controls; 23 nL; Tetraoctylammonium bromide 6.4pM to 92 uM
5. Time; 24 hr; 37 C incubation
6. Reagent; 5 uL; CellTiter Glo reagent
7. Time; 30 min; Room Temperature
8. Detection; Luminescence; Viewlux plate reader
Keywords: cell viability, cytotoxicity, lymphoblastoid cell line, luminescence, NTPHTS, NTPHTS_NCGC, NIEHS, DSSTox, MLSMR, MLSCN, NIH Roadmap, qHTS, NCGC
Regarding `[Cl][In]([Cl])[Cl]`, the “activity change, negative = viability loss” value was 10.6% (inactive).
Take `Nc1ccc(S(=O)(=O)Nc2nccs2)cc1`: the “activity change, negative = viability loss” value was -23.1% (inactive).
Take `Oc1cccc(O)c1`: the “activity change, negative = viability loss” value is -44.4% (inactive).
Take `NC(=O)N/N=C/c1ccc([N+](=O)[O-])o1`: the “activity change, negative = viability loss” value was -14.2% (inactive).
Take `Cc1cc(CC(=O)O)n(C)c1C(=O)c1ccc(Cl)cc1`: the “activity change, negative = viability loss” value was -29% (inactive).
For `CCCCCCCCCCCCOS(=O)(=O)O`, the result was inactive.
Regarding `NCCNCCNCCN`, the “activity change, negative = viability loss” value was 13.7% (inactive).
Still for that read-out and setting: to `NC(=O)c1ncn([C@@H]2O[C@H](CO)[C@@H](O)[C@H]2O)n1` belongs -21.6% (inactive).
On the same count and under the same terms, next, `C[C@]12C[C@H](O)[C@H]3[C@@H](CCC4=CC(=O)CC[C@@]43C)[C@@H]1CC[C@@H]2C(=O)CO`: -19.6% (inactive); `NCCNCCNCCNCCN`: 2.73% (inactive).
As for `O=C1O[C@H]([C@@H](O)CO)C(O)=C1O`, the “activity change, negative = viability loss” value was -10.9% (inactive).
The same measure, in the same setting: to `CC12CCC(CC1)C(C)(C)O2` belongs 15.1% (inactive).
As to `COc1ccccc1O`, the compound was classed as inactive.
For the compound `Cc1cc2nc3c(=O)[nH]c(=O)nc-3n(C[C@H](O)[C@H](O)[C@H](O)CO)c2cc1C`, the “activity change, negative = viability loss” value was 9.19% (inactive).
As for `CCCCOC(=O)c1ccc(O)cc1`, the “activity change, negative = viability loss” value is 4.6% (inactive).

The record behind these values is PubChem BioAssay (NCATS).
